The campaign covered roughly 340,000 compounds. About 3,400 (1%) were called active. This is one part of a sample in which actives are shown more often than they occur.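 Rule for the calls: active = inhibition above the mean over all tested compounds plus 3 SD (cut at about 4.2% in these data); inactive = the rest.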

Results on 58 molecules are retold here after PubChem BioAssay AID504766 (The Scripps Research Institute Molecular Screening Center, 2011).

The target of the experiment is Nuclear receptor subfamily 0 group B member 1 (Homo sapiens) (UniProt P51843). The experiment can be described thus: relief of DAX1 transcriptional repression – cell-based, HEK293, Gal4-DAX1, luciferase luminescence, primary screen (AID 504766).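 Note: 0% = DAX1-transfected cells with DMSO and 100% = empty-vector control cells with DMSO; inhibition shows as a rise in luminescence from relieved DAX1 repression.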 As to conditions: HEK293 Gal4-DAX1 luciferase reporter, at 6.75 µM, active compounds read high.
Chain of Nuclear receptor subfamily 0 group B member 1 (Homo sapiens) (P51843 207-470 limits assumed): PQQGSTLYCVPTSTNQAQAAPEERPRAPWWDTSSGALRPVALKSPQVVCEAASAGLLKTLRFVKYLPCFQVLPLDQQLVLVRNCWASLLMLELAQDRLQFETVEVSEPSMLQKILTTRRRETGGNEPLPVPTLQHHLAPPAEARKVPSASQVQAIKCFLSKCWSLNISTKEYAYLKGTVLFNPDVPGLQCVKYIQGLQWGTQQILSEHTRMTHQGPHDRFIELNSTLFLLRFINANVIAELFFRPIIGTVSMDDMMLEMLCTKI
As to `C[C@H]1CN([C@@H](C)CO)S(=O)(=O)c2ccc(Br)cc2O[C@H]1CN(C)C(=O)c1cnccn1`, the inhibition (in general, the change of the read-out against control, counted positive when it falls) was -0.34% (inactive).

Consider `CCN(CC)C(=O)C1=C(C)N(Cc2ccc(F)cc2)C(=O)C(CC(=O)NCc2cccc3ccccc23)C1` (stereo not drawn), for which the inhibition was -0.64% (inactive). In the case of `COc1ccccc1N1CCN(/N=C\C(Br)=C\c2ccccc2)CC1`, the inhibition is -0.74% (inactive). As to `O[C@@H]1C[C@H](c2ccccc2)N(Cc2cccs2)C[C@H]1n1cc(C2CC2)nn1`, the inhibition is 1.9% (inactive).

On to `NC(=O)C1CCCN(CC(=O)N2CCN(c3ccccc3)CC2)C1` (stereo not drawn), for which the inhibition is 6.46% (active). In the case of `CCN1CCN(CCNC(=O)c2ccc3c(c2)NC(=O)/C(=C\c2cccc(Cl)c2)S3)CC1` it was -0.42% (inactive); in that of `FC(F)(F)c1ccnc(Oc2ccc(C3=NCCS3)cc2)c1`, 6.14% (active); in that of `C[C@H]1CN([C@@H](C)CO)C(=O)CCCn2cc(nn2)CO[C@@H]1CN(C)S(=O)(=O)c1ccc(-c2ccccc2)cc1`, 0% (inactive).

As to `C[C@H]1Cn2cnc(C(=O)N[C@@H](Cc3c[nH]c4ccccc34)C(=O)OC(C)(C)C)c2C(=O)N1`, the inhibition was 0.77% (inactive). In the case of `CCN(CC)S(=O)(=O)N1CCC(C(=O)NC(C)CCc2ccccc2)CC1` (stereo not drawn) it was 0.09% (inactive); in that of `O=C(/C=C\c1ccc2c(c1)OCO2)NC1(C(=O)Nc2ccc3c(c2)OCCO3)CCCCC1`, -0.83% (inactive); in that of `CC(Sc1nnnn1C)C(=O)NC(=O)NC1CCCCC1` (stereo not drawn), 4.23% (active). For the molecule `COc1ccc(Cl)cc1NC(=O)CN(C)C(=O)c1cn(-c2ccccc2)nc1-c1cccs1`, the inhibition is -0.65% (inactive).

Take `CCc1cc(C(=O)N(CC)CC(=O)Nc2c(F)cccc2F)sc1C`: the inhibition is 1.94% (inactive). In the case of `Cc1nc(-c2ccccc2)sc1C(=O)/C=C/N(C)C` it was 3.31% (inactive); in that of `COc1ccc(Cn2c(=S)[nH]c3cc(C(=O)N4CCCCC4)ccc3c2=O)cc1`, -0.61% (inactive).

With `CCOC(=O)C(C(=O)c1ccccc1)C(c1ccccc1)c1nccc2ccccc12` (stereo not drawn), the inhibition is -0.83% (inactive). Turning to `O=C(CC12CC3CC(CC(C3)C1)C2)NCc1ccco1`, the inhibition is -0.86% (inactive). With `CC1CCN(C(=O)CSc2nnc(-c3ccco3)n2N)CC1`, the inhibition is 1.88% (inactive).

Regarding `O=C(Cc1c(O)c2ccccc2[nH]c1=O)NCc1ccccc1`, the inhibition was 1.32% (inactive). The figure for `CCCCN1C(=O)C(CC(=O)NC(c2ccccc2)c2ccccc2)CC(C(=O)N2CCOCC2)=C1C` (stereo not drawn) is 0.88% (inactive); for `COc1cccc(NC(=S)NC(=O)c2c(Cl)c(C)nn2C)c1` it is 4.28% (active). For `COc1ccc(N(CC(=O)Nc2cccc3ccccc23)S(C)(=O)=O)c(OC)c1`, the inhibition is -0.73% (inactive). In the case of `O=C(Nc1ccc2oc(-c3ccccc3F)nc2c1)c1ccco1` it was 2.35% (inactive); in that of `CSc1nnnn1-c1c(C)cc(C)cc1C`, 5.68% (active). In the case of `S=C(NN=Cc1ccccn1)Nc1ccccn1` it was -4.47% (inactive); in that of `O=S(=O)(c1ccc2c(c1)OCCO2)N1CCc2ccccc21`, 0.28% (inactive). The figure for `Cc1cc(N=Nc2ccc3ccccc3c2)ccc1O` is 4.42% (active); for `CCCCCCNC(=O)O[C@]12C[C@@H](C(=O)OC)[C@@H](C(=O)OC)C[C@@]1(O)CN(S(=O)(=O)c1ccc(C)cc1)C2` it is 0.26% (inactive); for `O=C(OCc1cn([C@H]2C[C@H](c3ccccc3)N(C(=O)c3cccs3)C[C@@H]2O)nn1)c1ccccc1` it is -0.83% (inactive).

On to `CCOc1ccc(NS(=O)(=O)c2ccc(C(=O)NCC3CCCO3)cc2)cc1` (stereo not drawn), for which the inhibition was 0.78% (inactive). The figure for `c1ccc2cc(OCCN3CCCC3)ccc2c1` is 0.12% (inactive); for `COc1ccc2c(c1)CCCO[C@]21O[C@H](CCO)C[C@H](O)[C@H]1O` it is 0.36% (inactive). In the case of `CCOc1cc(/C=N/NC(=O)c2ccncc2)cc(Br)c1O` it was -0.05% (inactive); in that of `COCCNC(=O)COc1ccc(N(C)S(=O)(=O)c2ccc3ccccc3c2)cc1`, -1.92% (inactive); in that of `O=C1c2ccccc2C(=O)c2c1cccc2N1CCN(Cc2ccccc2)CC1`, 4.26% (active).

Turning to `COc1cccc(OC)c1C(=O)Nc1ccc2c(c1)n(C)c(=O)n2C`, the inhibition was 1.46% (inactive). Take `CCN(CC(=O)Nc1ccc(NC(C)=O)cc1)C(=O)C1CC(=O)N(c2ccc3c(c2)OCCO3)C1` (stereo not drawn): the inhibition was 0.46% (inactive). In the case of `C#Cc1cc(N2CCN(C(=O)c3ccoc3)CC2)n2nc(-c3cccc(Cl)c3)cc2n1` it was -0.19% (inactive); in that of `O=[N+]([O-])c1ccc2oc(-c3cccc(O)c3)nc2c1`, 0.69% (inactive); in that of `CC(=O)c1ccc(NC(=O)CSC(=S)N2CCCC2)cc1`, -0.17% (inactive).

Turning to `O=C(NN=Cc1ccc2c(c1)CCC2)c1ccccc1O`, the inhibition was 2.24% (inactive). For `COc1cccc(OCC(=O)NNC(=O)c2cnccn2)c1`, the inhibition is 5.68% (active). As to `CC1(C)CC(=O)C=C(c2ccccc2CO)C1=O`, the inhibition is 0.81% (inactive). In the case of `O=C(CN1C(=O)NC2(CCCCCC2)C1=O)NCc1ccc(F)cc1` it was -0.55% (inactive); in that of `O=C(Nc1ncccc1O)c1ccc(C(=O)c2ccccc2)cc1`, 10.6% (active); in that of `O=S1(=O)CCN(C2CCCCCCCCCCC2)CC1`, -0.26% (inactive).

In the case of `CNC(=S)N1N=C(c2ccccc2)CC1c1ccc(Br)cc1` (stereo not drawn), the inhibition was 1.07% (inactive). Turning to `C[C@H](CO)N1C[C@H](C)[C@@H](CN(C)C(=O)C2CCCCC2)OCc2cnnn2CCCC1=O`, the inhibition was 0.86% (inactive). In the case of `CCOc1ccc(NC(=O)c2cc(C)nc3ccccc23)cc1` it was 0.49% (inactive). In the case of `CC(C)CCC(=O)Nc1cc(S(=O)(=O)N2CCOCC2)ccc1N1CCCC1` it was -0.01% (inactive); in that of `Cn1c(COc2ccc(Cl)cc2)nc2ccccc2c1=O`, 0.73% (inactive). The figure for `CC1CCCC(C)N1C(=O)COC(=O)c1ccccc1C(=O)c1ccccc1` (stereo not drawn) is 1.22% (inactive); for `Cc1cnc(C(=O)OCC(=O)NCCCc2ccccc2)cn1` it is 8.25% (active).

On to `CCCSc1nc(NCc2ccco2)c2c3c(sc2n1)COC(C)(CC)C3` (stereo not drawn), for which the inhibition was 1.15% (inactive). The figure for `COc1ccc(N2CCN(C(=O)CCc3nc(-c4ccc(C)cc4)no3)CC2)cc1` is -0.22% (inactive); for `CC(OC(=O)c1cccnc1Cl)C(=O)NC1CCCCC1` (stereo not drawn) it is 2.75% (inactive). The figure for `CC(=O)NC(Cc1c[nH]c2ccccc12)C(=O)NCCc1ccccc1` (stereo not drawn) is 3.45% (inactive).
